# Data reported in PubChem BioAssay AID504861 (Broad Institute, 2011).
# Screen size: about 1,200 compounds; about 290 (24%) were called active. Another 3% or so got no clear call; they are omitted.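 How the source made its calls: active means compounds lowering cell viability signal with fitted half-maximal concentration at most ten times their highest tested concentration; inconclusive means flat fit with 30 to 70% signal loss, or poor fit; inactive means the rest.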 The list is a sample of the results. Entries with a potency or affinity are not part of this list.
# Experiment: HEK293T cell viability reduction, dose response, cytotoxicity control for LMP1 NF-kB inhibitor project, CellTiter-Glo luminescence, cherry-picks (AID 504861)
# Conditions: CellTiter-Glo ATP luminescence, 48 h; series mostly up to 26 µM
row,Structure (SMILES),outcome
1,Cc1cccc(Nc2nc(Cl)ncc2F)c1C,inactive
2,Cc1ccnc(SCCn2c(N3CCN(c4ccccc4)CC3)nc3c2c(=O)[nH]c(=O)n3C)n1,inactive
3,O=C(NCCCN1CCCCC1)c1ccc2c(c1)NC(=O)c1ccccc1S2,inactive
4,COc1ccc(-c2cc3nc(-c4ccccc4)cc(N4CCCC(O)C4)n3n2)cc1 (stereo not given),inactive
5,O=C(N/C(=C/c1ccc(Br)cc1)C(=O)N1CCOCC1)c1ccc(Br)o1,inactive
6,COc1cccc(-c2nc(NCc3ccccc3)c3ccccc3n2)c1O,inactive
7,O=C(NCCc1ccccc1)c1ccc2nccnc2c1,inactive
8,O=C(Nc1ccc(Cl)c(Cl)c1)Nc1nc(-c2ccccc2)cs1,inactive
9,CCc1ccccc1N(CC(=O)NCc1ccco1)C(=O)c1snc(C(N)=O)c1N,inactive
10,CCn1c2ccccc2c2cc(NC(=O)c3ccccc3-c3ccccc3C(=O)O)ccc21,inactive
11,CCN(CC)Cc1cc(Nc2ccnc3cc(Cl)ccc23)ccc1O,inactive
12,O=S(=O)(c1ccc2c(c1)C(=NO)c1cc(S(=O)(=O)N3CCCCC3)ccc1-2)N1CCCCC1,inactive
13,Nc1nc(N)nc(-c2cc(Cl)ccc2Cl)n1,inactive
14,CCCc1cc(=O)c2c(O)ccc(OC)c2o1,inactive
15,CC1CCC(NC(=O)CC2Oc3ccccc3NC2=O)CC1 (stereo not given),inactive
16,O=S(=O)(c1ccccc1)N1CCN(c2cc(-c3ccccc3)nc3ncnn23)CC1,inactive
17,Cn1cccc1CC(=O)NNC(=S)Nc1ccccc1Cl,inactive
18,COc1ccccc1NC(=O)C(=O)N/N=C(\C)CC(=O)Nc1ccccc1C(F)(F)F,inactive
19,CC(C)(C)n1nc(-c2ccc(F)cc2)c2c(N)ncnc21,inactive
20,CCc1nnc(NC(=O)c2cc(S(=O)(=O)N3CCN(CC)CC3)ccc2Cl)s1,inactive
21,COc1ccc(CCC(=O)Nc2ccc(C)c([N+](=O)[O-])c2)cc1,inactive
22,CN(C)S(=O)(=O)c1cccc(NC(=O)c2n[nH]c(=O)c3ccccc23)c1,inactive
23,CCc1ccc(-c2nnn(CCC(=O)OC)n2)cc1,inactive
24,Cc1ccc(C(=O)Nc2cccc(C(=O)N/N=C/c3ccccc3F)c2)cc1,inactive

row,Structure (SMILES),outcome
1,Oc1cccc(/C=N/NC(=S)NCCN2CCOCC2)c1O,inactive
2,COc1ccccc1C1(CC(=O)O)CCOC(C)(C)C1 (stereo not given),inactive
3,CCCN1C(=O)C2(SC(NC(C)=O)=NN2C(C)=O)c2cc(C)cc(C)c21 (stereo not given),inactive
4,COc1ccc(OC)c2c1sc(=NC(=O)c1ccco1)n2C,inactive
5,Cc1ccc(NC(=S)Nc2cccc(S(=O)(=O)Nc3c(C)n(C)n(-c4ccccc4)c3=O)c2)cc1,inactive
6,Cc1ccc(C)c(S(=O)(=O)N2CCN(C(=O)c3ccc(C)s3)CC2)c1,inactive
7,O=C(Cn1ccc(C(F)(F)F)n1)Nc1cccc(S(=O)(=O)N2CCCCC2)c1,inactive
8,Cc1ccc(S(=O)(=O)N[C@H](C(=O)N2CCC(C(=O)N[C@@H](CC(=O)O)C(=O)O)CC2)C(C)C)cc1,inactive
9,C=CCn1c(C)c(C(C)=O)c(N2CCN(C(c3ccccc3)c3ccccc3)CC2)nc1=S,inactive
10,COc1ccccc1OCc1ccc(C(=O)c2ccccc2)cc1,inactive
11,COC(=O)c1ccc(COc2ccccc2/C=C/C(=O)c2ccc(OCC(=O)O)cc2)cc1,inactive
12,COc1cccc(C(=O)N2CCN(c3nc4cc(C)cc(C)c4cc3C#N)CC2)c1,inactive
13,Cc1ccc(N2CCN(C3=NC(=O)/C(=C\c4cn[nH]c4-c4ccccc4)S3)CC2)cc1,inactive
14,Cc1cnc(NC(=O)c2ccc(OCC3CCCO3)cc2)s1 (stereo not given),inactive
15,O=C(CSc1nnc(NC(=O)c2ccc3c(c2)OCO3)s1)NCc1ccco1,inactive
16,COc1ccc(C(=O)N(CN2CCCC2=O)c2cc(C)on2)cc1OC,inactive
17,COc1ccc(/C=C\C(=O)NCc2ccc3c(c2)cc(C)n3C)cc1OC,inactive
18,O=C(C[n+]1ccccc1)N/N=C/c1ccc(O)cc1,inactive
19,CCCCNC(=S)Nc1ccc([N+](=O)[O-])cc1,inactive
20,O=C(CCN1CCC(c2ccccc2)C1)c1ccc2c(c1)OCCO2 (stereo not given),inactive
21,CC(=O)Nc1ccc(OCCCNC(=O)c2c(-c3ccccc3)noc2C)cc1,inactive
22,CC(C)c1ccc(OCc2cccc(C(=O)N/N=C/c3cccnc3)c2)cc1,inactive
23,O=C(CCc1ccccc1Cl)N1CCN(S(=O)(=O)c2ccccc2)CC1,inactive
24,O=C(O)c1ccc(N/N=C/c2cc3cc4c(cc3nc2Cl)OCCO4)cc1,inactive

row,Structure (SMILES),outcome
1,O=C(Cc1cccc2ccccc12)Nc1ccc(-c2cc3ccccc3oc2=O)cc1,inactive
2,NC(=O)N/N=C/c1ccc(N2CCOCC2)s1,inactive
3,CC1(C)CC(NS(=O)(=O)c2ccc(F)cc2)CC(C)(C)N1,inactive
4,O=[N+]([O-])c1ccc(N2CCN(Cc3cccc([N+](=O)[O-])c3)CC2)cc1,inactive
5,O=c1[nH]c(=O)n([C@H]2C[C@H](O)[C@@H](CO)O2)cc1F,inactive
6,c1ccc(-c2nnc(-c3ccccn3)s2)nc1,inactive
7,Cc1c(NC(=O)c2cccc(NC(=O)COc3ccccc3C#N)c2)c(=O)n(-c2ccccc2)n1C,inactive
8,Cc1ccc(C(=O)Nc2cccc(C(=O)O)c2)cc1S(=O)(=O)N1CCCCC1,inactive
9,Cc1nc(Nc2nc3ccccc3o2)nc2c1CCC2,inactive
10,Cc1cccc(C)c1Nc1nc2ccccc2o1,inactive
11,COc1ccc(C=NNc2nc3ccccc3s2)cc1,inactive
12,CC1CCCN(C(=O)COC(=O)c2n[nH]c3ccccc23)C1 (stereo not given),inactive
13,COc1c(S(=O)(=O)N2CCN(c3ccc(F)cc3)CC2)ccc(Cl)c1Cl,inactive
14,CC(=O)c1ccc(-c2nc3c4ccccc4ccn3c2C(C)=O)o1,inactive
15,Cc1nn(-c2ccccc2)c(Cl)c1C1C(C#N)=C(N)Oc2n[nH]c(C)c21 (stereo not given),inactive
16,CCCCN(c1ccccc1)c1ncnc(N)c1[N+](=O)[O-],inactive
17,CN1CCN(CCOc2ccc(Cc3ccccc3)cc2)CC1,inactive
18,OC(CCCN1CCCCC1)(c1ccccc1)c1ccccc1,inactive
19,COc1ccc(/C=C/C(=O)OCC(=O)NCc2ccco2)cc1OC,inactive
20,NNC(=O)c1cccc(COc2ccc3c(c2)CCC3)c1,inactive
21,O=c1c([N+](=O)[O-])cn(Cc2ccccc2)c(=O)n1Cc1ccccc1,inactive
22,O=C1CSC(=S)N1Cc1ccccc1,inactive
23,CCOC(=O)C1=C(O)/C(=C/c2ccc(CNC(=O)C(=O)Nc3ccc(C)cc3)o2)N=C1C,inactive
24,O=C1CN(C(=O)c2ccc(F)c(S(=O)(=O)N3CCOCC3)c2)c2ccccc2N1,inactive

row,Structure (SMILES),outcome
1,COC(=O)[C@H](C)[C@H]1C[C@]1(C)[C@H](NC(=O)OCc1ccccc1)c1ccccc1,inactive
2,Clc1ccccc1C1=Nn2c(nnc2-c2ccncc2)SC1,inactive
3,Cc1cc(N/N=C\c2ccc(Br)cc2)nc(-n2nc(C)cc2C)n1,inactive
4,COc1ccc(S(=O)(=O)N2CCN(C(=S)NCC3CCCO3)CC2)cc1OC (stereo not given),inactive
5,Oc1c(N=NC(=S)Nc2ccccc2F)c2ccccc2n1Cc1ccccc1Cl,inactive
6,COc1ccc(C2=NN(C(=O)CSC3=NN4CCCC(=O)N=C4S3)C(c3cccc(OC)c3OC)C2)cc1 (stereo not given),inactive
7,O=C(NC1=NCCS1)c1cc2ccccc2o1,inactive
8,O=C(O)[C@@H]1[C@H]2C[C@H]3c4[nH]c5ccccc5c4CCN3C[C@@H]2CC[C@@H]1O,inactive
9,Cc1ccnc(NC(=O)c2ccc(OCC3CCCO3)cc2)c1 (stereo not given),inactive
10,Cc1ccnc(NC(=O)c2ccc(C(=O)c3ccccc3)cc2)c1,inactive
11,COc1ccc(C(c2c(C)n(C)n(-c3ccccc3)c2=O)c2c(C)n(C)n(-c3ccccc3)c2=O)c(OC)c1OC,inactive
12,CCCNC(=O)N1CCN(S(=O)(=O)c2ccc(C)c(C)c2)CC1,inactive
13,O=C(CCC(=O)NNC(=O)Nc1cccc(Cl)c1)NCc1ccccc1,inactive
14,Cc1cc(NCCCn2ccnc2)n2ncc(-c3ccccc3)c2n1,inactive
15,O=C(Nc1cnc2ccccn2c1=O)c1ccc(Cl)cc1Cl,inactive
16,O=C1c2cccc3c(O)ccc(c23)C(=O)N1c1ccc(Cl)cc1,inactive
17,CC(=O)c1ccc(-n2nnnc2SCC(=O)N2CCc3ccccc3C2)cc1,inactive
18,COc1cc(N)c(Cl)cc1C(=O)NC1CCN(Cc2ccccc2)CC1,inactive
19,CCOc1ccc(NC(=O)c2cnsn2)cc1,inactive
20,COc1ccc(-n2c(C)c(C(C)=O)c3cc(O)ccc32)cc1,inactive
21,Clc1ccc(-n2nnnc2Sc2ncnc3sccc23)cc1,inactive
22,COc1cc2nc(NC(=O)c3ccco3)sc(=O)c2cc1OC,inactive
23,O=C(Nc1ccc(Cl)cc1)c1ccco1,inactive
24,COc1cccc(/C=C2\SC(=S)N(CCC(=O)NCCc3ccc(O)cc3)C2=O)c1,inactive

row,Structure (SMILES),outcome
1,COc1ccc(NC(=O)Cn2nnc(C(=O)NCc3ccccc3)c2N)c(OC)c1,inactive
2,CNC(=O)C1=NCCCc2cc(OC)c(OC)cc21,inactive
3,CCc1ccc(/C=C2\SC(=S)N(CCCC(=O)Nc3ccccn3)C2=O)cc1,inactive
4,COc1ccc(OC)c2[nH]c(=O)c(CCNC(=O)c3ccc(S(=O)(=O)N(C)C)cc3)cc12,inactive
5,O=C(NOCc1ccccc1)c1ccc(Cl)cc1Cl,inactive
6,CCOC(=O)c1nc(NCc2ccccc2F)c2ccccc2n1,inactive
7,C/C(=N\NS(=O)(=O)c1ccc([N+](=O)[O-])cc1)c1cccs1,inactive
8,CC1Cc2ccccc2N1c1ncnc(N)c1[N+](=O)[O-] (stereo not given),inactive
9,O=C(/C=C/Nc1ccc(F)cc1Br)c1ccccc1,inactive
10,COc1ccc(C(=O)Nc2nnc(SCC(=O)NC3CC3)s2)cc1,inactive
11,O=C(COc1ccc2ccccc2c1)NCCNC(=O)COc1ccc2ccccc2c1,inactive
12,Cc1ccc(C(=O)CSc2nnnn2C(C)C)c(C)c1,inactive
13,O=C(Nc1nnc(-c2cccs2)o1)c1cccc(C(F)(F)F)c1,inactive
14,COc1ccc(C(=O)Nc2cccc(C(=O)N/N=C/c3ccc(OC)cc3OC)c2)cc1,inactive
15,COc1ccc(OCc2cccc(C(=O)Nn3cc([N+](=O)[O-])cn3)c2)cc1,inactive
16,Cc1ccc(C(=O)N2CCN(c3ccc(NC(=O)CSc4ccc(Cl)cc4)cc3)CC2)cc1,inactive
17,Cc1nnc(SCc2cnc(-c3ccc(C(C)C)cc3)s2)n1C,inactive
18,Cc1cc(NC(=O)CSc2ccnc(=O)[nH]2)no1,inactive
19,O=C1OCCC1Sc1nnc(-c2ccc(Cl)cc2Cl)o1 (stereo not given),inactive
20,O=c1[nH]c(Nc2nc3ccccc3o2)nc2c1CCCC2,inactive
21,O=C(Nc1ccc(CN2CCOCC2)cc1)c1cc2ccccn2n1,inactive
22,O=C(CC(c1ccc(F)cc1)c1ccco1)N1CCOCC1 (stereo not given),inactive
23,Clc1ccc(-c2ccnc(Oc3ccc4ccccc4c3)n2)cc1,inactive
24,CC(C)(C)c1cc(C(=O)NNC(=O)Nc2cccc(Cl)c2)n(Cc2ccccc2)n1,inactive
